Assay [1] deals with Human papillomavirus type 1a protein E7 (residues 44-93). Put plainly: small molecules binding HPV E7 44-93 – biochemical, small-molecule microarray, residues 44-93, 635 nm fluorescence, primary screen (AID 1108).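 Note: E7 fragment applied at 1 µg/mL in TBST for 1 h at 4 C; score combines spot fluorescence with its signal to noise ratio.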 The note with it: fluorescence 635 nm, higher = more signal.
Assay [2] can be described thus: hepatitis C replication reporter changes, two-sided – Huh7 cells, luciferase reporter, HCV replication inhibitor project, primary screen (AID 1109).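 Note: huh7 hepatoma cells harbouring a luciferase neomycin HCV replicon reporter; luciferase luminescence as measure of HCV replicon replication; test concentration not given here.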 To be noted: Huh7 HCV replicon luciferase reporter, 48 h; higher = more signal. A general note: A reporter such as luciferase makes a cellular process visible.
The target in assay [3] is Left-right determination factor 2 (Homo sapiens) (UniProt O00292). Briefly: small molecules binding LEFTY2 protein – biochemical, small-molecule microarray, 635 nm fluorescence scan, primary screen (AID 1110). To be noted: higher = more signal.
The target of assay [4] is Calmodulin-1 (Homo sapiens) (UniProt P0DP23). Put plainly: small molecules binding calmodulin-1 with EGTA – biochemical, small-molecule microarray, Cy5-labelled CALM1, profiling panel (AID 1111).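 Note: labelled calmodulin applied in Tris saline Tween buffer holding calcium plus EGTA and DTT.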 The note with it: Cy5-CALM1 binding fluorescence, higher = more signal.
For assay [5] the target is unchanged. Put plainly: small molecules binding Ca-loaded calmodulin-1 – biochemical, small-molecule microarray, Cy5-labelled CALM1, plus calcium, artefact control for SMM control-protein annotation, profiling panel (AID 1112).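 Note: score merges spot fluorescence with signal to noise from triplicate slides.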 The note with it: Cy5-CALM1 binding fluorescence, higher = more signal.
Assay [6] can be described thus: probe aWnt5a binding to arrayed compounds – biochemical, biotinylated probe, 635/667 nm fluorescence, primary screen (AID 1113).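 Note: score merges 667 nm fluorescence intensity with signal-to-noise per printed feature.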 The note with it: small-molecule microarray, higher = more signal.
The nature of assay [7]: probe aShh binding to arrayed compounds – biochemical, biotinylated probe, 635/667 nm fluorescence, primary screen (AID 1114).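 Note: probe is biotin-labelled aShh protein from a stem cell growth factor screen; measures binding of labelled protein to compounds printed on the slide; score merges feature fluorescence at 667 nm with signal-to-noise.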 To be noted: small-molecule microarray, higher = more signal.
A short description of assay [8]: probe aNog binding to arrayed compounds – biochemical, biotinylated probe, 635/667 nm fluorescence, primary screen (AID 1115).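 Note: probe is biotinylated aNog protein used at 0.15 µg/mL for 1 h at 4 C; z-score combines 667 nm fluorescence of each spot with its signal to noise.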 To be noted: small-molecule microarray, higher = more signal.
Assay [9] addresses Torsin-1A-interacting protein 1 (Homo sapiens) (UniProt Q5JTV8). Put plainly: compound microarray binding of lysate hLAP1 – cell lysate, small-molecule microarray, COS7 lysate, 635/667 nm fluorescence, primary screen (AID 1116). The note with it: 635 nm fluorescence, higher = more signal.
Assay [10] has as its target Alpha-bungarotoxin (Bungarus multicinctus) (UniProt P60615). Put plainly: compounds binding labelled alpha-BTX control protein – biochemical, small-molecule microarray, Alexa647 label, 635/667 nm fluorescence, artefact control for SMM control protein annotation, profiling panel (AID 1117). The note with it: alpha-BTX-A647 binding fluorescence, higher = more signal.
In the next assay the target is Albumin (Bos taurus) (UniProt P02769). Put plainly: compounds binding labelled BSA control protein – biochemical, small-molecule microarray, Alexa647 label, 635/667 nm fluorescence, artefact control for SMM control protein annotation, profiling panel (AID 1118).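 Note: score merges 667 nm emission intensity and signal-to-noise per printed compound spot.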 The note with it: BSA-A647 binding, fluorescence 635 nm, higher = more signal.
The nature of assay [11]: probe aXIP binding to arrayed compounds – biochemical, NeuroSMM set, 635/667 nm fluorescence, primary screen (AID 1119).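 Note: probe is the protein aXip251-270 applied at 1 µg/mL to compound-printed slides; binding of probe to printed compounds measured as 667 nm fluorescence plus signal to noise.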 To be noted: small-molecule microarray, higher = more signal, called active from +8 up or from −8 down.
A short description of assay [12]: probe aNOTCH3 binding on compound microarray – biochemical, small-molecule microarray, 635/667 nm fluorescence, primary screen (AID 1120).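 Note: probe is a biotin-tagged antibody raised against NOTCH3 rather than NOTCH3 protein; score merges spot fluorescence near 667 nm with spot signal to noise.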 To be noted: higher = more signal.
Assay [13] in a line: probe aNOTCH2 binding on compound microarray – biochemical, small-molecule microarray, 635/667 nm fluorescence, primary screen (AID 1121).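 Note: score merges feature fluorescence read at 667 nm with its signal to noise.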 To be noted: higher = more signal.
The target of assay [14] is Carbonic anhydrase 2 (Homo sapiens) (UniProt P00918). Briefly: compounds binding carbonic anhydrase 2 – biochemical, small-molecule microarray, Alexa647-labelled CAII, profiling panel (AID 1122). The note with it: CAII-A647 binding fluorescence, higher = more signal.
A short description of assay [15]: COS7 lysate on small-molecule microarray, probe aHis, 635 nm (AID 1123).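 Note: z-score combines 667nm fluorescence intensity with signal-to-noise per printed compound spot.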 To be noted: COS7 cell lysate, fluorescence, higher = more signal.
Assay [16] in a line: probe aLAP1 signal on lysate-treated microarray – cell lysate, small-molecule microarray, COS7 lysate, primary screen (AID 1124).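 Note: lysate comes from COS7 cells expressing LAP1 and is applied at 0.3 µg/mL; score merges spot fluorescence near 667 nm with signal-to-noise over triplicate slides.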 To be noted: probe aLAP1, fluorescence, higher = more signal.
A further assay deals with Sam68 (KHDRBS1). Put plainly: compounds binding KHDRBS1 protein – biochemical, small-molecule microarray, 635 nm fluorescence, primary screen (AID 1125).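 Note: score merges 667 nm channel intensity with signal to noise over triplicate slides.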 The note with it: higher = more signal.
For assay [17], the system named is Chordin-like protein 2 (CHRDL2). Put plainly: compounds binding chordin-like 2 – biochemical, small-molecule microarray, 635 nm fluorescence, primary screen (AID 1126).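 Note: printed compound slides probed with Chrdl2 protein at 4 µg/mL for 1 h at 4 C; score merges 667 nm emission intensity with signal to noise over three replicate slides.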 The note with it: fluorescence 635 nm, higher = more signal.
The target in assay [18] is Concanavalin-A (Canavalia ensiformis) (UniProt P02866). Put plainly: compounds binding concanavalin A lectin – biochemical, small-molecule microarray, Alexa647 label, 635 nm, artefact control for SMM control protein annotation, primary screen (AID 1127).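 Note: z combines 667 nm emission intensity with signal-to-noise across three replicate slides.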 The note with it: ConA-A647 binding fluorescence, higher = more signal.

The source made the active and inactive calls.

Albumin (Bos taurus), sequence (P02769 whole entry, looked up): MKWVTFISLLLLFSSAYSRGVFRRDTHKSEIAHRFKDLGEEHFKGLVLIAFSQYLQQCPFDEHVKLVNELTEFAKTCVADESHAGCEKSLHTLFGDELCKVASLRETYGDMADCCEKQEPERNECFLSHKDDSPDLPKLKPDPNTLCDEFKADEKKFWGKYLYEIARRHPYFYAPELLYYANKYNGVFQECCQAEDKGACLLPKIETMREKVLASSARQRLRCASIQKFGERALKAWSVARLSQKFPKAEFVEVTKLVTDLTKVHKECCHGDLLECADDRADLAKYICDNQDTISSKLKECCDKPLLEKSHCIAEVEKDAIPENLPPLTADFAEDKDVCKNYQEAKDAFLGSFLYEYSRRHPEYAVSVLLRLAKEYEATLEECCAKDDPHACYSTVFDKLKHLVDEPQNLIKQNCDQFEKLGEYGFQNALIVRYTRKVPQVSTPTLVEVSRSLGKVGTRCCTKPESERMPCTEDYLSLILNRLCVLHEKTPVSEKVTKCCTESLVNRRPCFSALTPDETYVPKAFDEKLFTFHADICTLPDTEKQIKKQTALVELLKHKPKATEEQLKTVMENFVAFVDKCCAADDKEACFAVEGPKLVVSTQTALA
Torsin-1A-interacting protein 1 (Homo sapiens), sequence (Q5JTV8 whole entry, looked up): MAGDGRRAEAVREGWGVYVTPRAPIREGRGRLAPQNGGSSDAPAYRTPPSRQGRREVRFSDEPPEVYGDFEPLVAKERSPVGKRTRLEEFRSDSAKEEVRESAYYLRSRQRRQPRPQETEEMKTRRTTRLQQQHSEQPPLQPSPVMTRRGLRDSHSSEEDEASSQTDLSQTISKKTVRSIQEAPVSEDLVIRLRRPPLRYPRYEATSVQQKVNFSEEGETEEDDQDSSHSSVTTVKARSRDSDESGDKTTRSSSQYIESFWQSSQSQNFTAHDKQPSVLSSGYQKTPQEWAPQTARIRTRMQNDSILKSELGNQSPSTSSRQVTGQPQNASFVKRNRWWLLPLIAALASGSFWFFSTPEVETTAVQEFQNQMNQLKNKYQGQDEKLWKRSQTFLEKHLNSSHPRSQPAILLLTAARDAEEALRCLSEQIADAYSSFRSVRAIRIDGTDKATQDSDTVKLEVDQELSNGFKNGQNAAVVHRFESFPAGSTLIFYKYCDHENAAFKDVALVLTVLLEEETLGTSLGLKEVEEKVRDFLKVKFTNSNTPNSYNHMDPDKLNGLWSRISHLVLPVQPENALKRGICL
Alpha-bungarotoxin (Bungarus multicinctus), sequence (P60615 whole entry, looked up): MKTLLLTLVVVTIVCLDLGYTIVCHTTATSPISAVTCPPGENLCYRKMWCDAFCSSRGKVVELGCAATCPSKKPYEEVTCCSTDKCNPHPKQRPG
Left-right determination factor 2 (Homo sapiens), sequence (O00292 whole entry, looked up): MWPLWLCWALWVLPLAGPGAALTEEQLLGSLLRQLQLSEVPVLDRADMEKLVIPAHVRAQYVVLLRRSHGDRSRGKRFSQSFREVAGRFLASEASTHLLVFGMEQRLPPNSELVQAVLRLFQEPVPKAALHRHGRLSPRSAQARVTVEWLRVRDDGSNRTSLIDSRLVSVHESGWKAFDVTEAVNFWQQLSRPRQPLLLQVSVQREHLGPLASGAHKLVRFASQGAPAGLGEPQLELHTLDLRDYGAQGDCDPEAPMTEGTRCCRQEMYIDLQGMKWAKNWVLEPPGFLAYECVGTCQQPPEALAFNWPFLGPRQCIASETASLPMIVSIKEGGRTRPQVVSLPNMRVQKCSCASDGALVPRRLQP
Concanavalin-A (Canavalia ensiformis), sequence (P02866 whole entry, looked up): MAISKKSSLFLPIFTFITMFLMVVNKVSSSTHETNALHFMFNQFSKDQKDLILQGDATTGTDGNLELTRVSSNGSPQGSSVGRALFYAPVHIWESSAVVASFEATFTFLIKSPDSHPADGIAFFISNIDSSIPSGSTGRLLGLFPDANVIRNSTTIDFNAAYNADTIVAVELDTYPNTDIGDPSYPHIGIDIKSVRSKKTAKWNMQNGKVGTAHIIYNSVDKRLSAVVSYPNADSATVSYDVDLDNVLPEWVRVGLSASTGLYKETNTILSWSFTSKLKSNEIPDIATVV

Turning to `N#Cc1ccc(NN2C(C(O)C3CCCCC3)C=CC3C(=O)N(c4ccccc4)C(=O)C32)cc1` (stereo not given), the composite z-score in assay [1] is 1.48; in assay [3], 0.0137; in assay [4], 1.82; in assay [5], 0.779; in assay [6], 0.0859; in assay [7], 0.294. The composite z-score in assay [8] was 1.32; in assay [9], -0.102; in assay [10], 1.09; in the assay with Albumin (Bos taurus), 0.919; in assay [12] it was 0.459; in [13], 0.0636. Further, the composite z-score in assay [14] was 0.184; in [15], 2.62; in assay [16] it was 0.236; in the assay with Sam68 (KHDRBS1), 1.29; in assay [17] it was -0.915; in [18] it was 1.21. In assay [2], this compound displayed a z-score of -0.785. For the same compound, the composite Z-score in assay [11] is 0.417 (inactive).

Take `NCCCCCCNC(=O)[C@H]1C[C@H]2C(=O)NCC(=O)N2[C@H]1c1cccc(OCCO)c1`: the composite z-score is 0.298 in assay [1]; 0.816 in [3]; -0.0421 in assay [4]; -0.369 in [5]; -0.0643 in [6]; 0.199 in assay [7]. For the same compound, the composite z-score in assay [8] was 0.0234; in assay [9], 0.963; in assay [10], 1.37; in the assay with Albumin (Bos taurus), -0.512; in [12], -0.0311; in [13], -0.153. For the same compound, the composite z-score was 0.536 in [14]; 1.07 in assay [15]; 0.295 in assay [16]; 1.29 in the assay with Sam68 (KHDRBS1); 1.37 in [17]; 1.1 in assay [18]. In [2], this compound had a z-score of -0.128. Besides, the composite Z-score in assay [11] was 0.727 (inactive).

As for `C[N+](C)(C)CCCCCCNC(=O)[C@H]1C[C@H]2C(=O)N3CCC[C@H]3C(=O)N2[C@H]1c1ccc(O)cc1`, the composite z-score in assay [1] was 1.41; in assay [3], 0.26; in [4], 0.0573; in assay [5] it was -0.965; in [6], -0.178; in assay [7], 0.0639. Also, the composite z-score in assay [8] is -0.29; in assay [9], 0.541; in assay [10], -0.37; with Albumin (Bos taurus) it was -0.608; in assay [12] it was 0.0039; in assay [13] it was -0.107. Further, the composite z-score was 0.5 in [14]; 1.73 in [15]; -0.379 in assay [16]; 0.485 in the assay on Sam68 (KHDRBS1); 0.472 in [17]; 0.709 in [18]. In assay [2], the z-score came to 0.741. Further, in assay [11], the composite Z-score was 0.287 (inactive).

`COCCOC(=O)N1C(=O)[C@@]2(c3ccccc31)[C@H](C(=O)NC[C@H](O)c1ccccc1)[C@H]1C(=O)O[C@H](c3ccccc3)[C@H](c3ccccc3)N1[C@@H]2c1ccc(OCCO)cc1`: the composite z-score in assay [1] is 1.11; in [3], 0.965; in assay [4], 0.932; in assay [5], -0.373; in assay [6], -0.0263; in [7], 0.0723. The composite z-score is -0.466 in assay [8]; 1.13 in assay [9]; 0.247 in [10]; 0.605 in the assay with Albumin (Bos taurus); 0.267 in [12]; -0.0959 in assay [13]. The composite z-score in [14] was 0.492; in assay [15] it was 1.53; in [16] it was -0.0994; in the assay with Sam68 (KHDRBS1) it was 1.3; in [17], 1.22; in [18], 1.12. Moreover, in assay [2], the z-score is -1.33. In addition, in assay [11], the composite Z-score was -0.404 (inactive).

With `O=C(O)[C@@]1(Cc2ccccc2)N=C(c2ccc(OCCCO)cc2)O[C@H]1c1ccccc1`, the composite z-score in [1] was 0.843; in [3] it was -1.13; in assay [4] it was 0.102; in assay [5] it was 1.07; in [6], -0.0179; in [7], 0.216. The composite z-score in [8] is 0.966; in assay [9] it was -0.514; in [10], 1.07; with Albumin (Bos taurus), 0.32; in [12] it was -0.0932; in [13], -0.147. The composite z-score in assay [14] was 0.529; in assay [15], 1.29; in assay [16], -0.183; in the assay with Sam68 (KHDRBS1), 0.499; in assay [17], -1.15; in [18] it was 0.649. Further, the z-score in [2] is -0.0284. For the same compound, in assay [11], the composite Z-score was -0.419 (inactive).

The record behind these values is PubChem BioAssay.
